Results on 39 compounds are retold here after PubChem BioAssay AID1508622 (National Center for Advancing Translational Sciences (NCATS), 2021).

Activity calls are given as the source filed them. Where a call stands in place of a potency, no number is given. The call rests on the fitted dose curve; in most records, active means well fitted activation curve with a large enough effect; inconclusive means small, poorly fitted or top-dose-only effect; inactive means no such curve, though single readings can be large or run the other way.
Potency means the concentration at half of the fitted maximal effect.

The assay in a line: Confirmatory qHTS for Identification of Small Molecule Activators of Huntingtin-Antisense Promoter Activity. As to conditions: HEK293 HTT-AS promoter firefly luciferase reporter, 24 h; series mostly up to 57.5 µM. Summed up:
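2,500 luciferase reporter HEK293 cells/well; 24 h culture; cpds up to 57.5 uM final, PTC124 50 uM ctrl; 24 h, 37C; Dual-Glo FLuc reagent, 10 min RT; lum. Norm.: vehicle 0%, zero RLU -100%.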
(In general: qHTS replaces the single test concentration by a dilution series.)
With `COc1ccc(C(=O)NCCSc2c(C)[nH]c3ccccc23)cc1`, the Potency entry was “inactive”. Regarding `COc1cccc(C(=O)N2c3cc(C)ccc3C(C)(c3ccccc3)CC2(C)C)c1` (centres undefined), the Potency entry is “inactive”. As for `Cc1ccc(CNC(=O)Nc2cc(C(=O)NCc3ccc(C(C)C)cc3)ccc2N2CCCC2)cc1`, the entry is “inactive”; as for `Cc1cccc(CN2C(=O)N(c3ccc(C(C)C)cc3)S(=O)(=O)c3ccccc32)c1`, “inactive”; as for `COC(=O)c1c(C)oc2ccc(N(C(=O)c3ccncc3)S(=O)(=O)c3cc(C)c(C)cc3C)cc12`, “inactive”. `Cc1cc(Nc2cccc(C(F)(F)F)c2)nc2ccc(NC(=O)c3cccnc3)cc12`: the Potency entry was “inactive”. As for `Cc1ccc(S(=O)(=O)Nc2cccc(-c3ccc(N4CCCCC4)nn3)c2)s1`, the figure is 1.51 µM (active); as for `Cc1ccc(Cl)cc1-n1ncc2c(N3CCC(C)CC3)ncnc21`, “inactive”. As for `CCCOc1ccccc1C(=O)N1CCC(c2nc3ccccc3s2)CC1`, the Potency result was “inactive”. As for `Cc1ccc(Cn2c(=O)c3ccccc3n3c(-c4cccc(O)c4)nnc23)cc1`, the entry is “inactive”.

With `COc1ccc(NC(=O)CSc2nc(-c3cccs3)cc(C(F)(F)F)n2)cc1OC`, the Potency result is “inactive”. Next, `COc1ccc(CNC(=O)c2ccc3c(c2)CCN3S(=O)(=O)c2ccc(Cl)cc2)cc1`: “inactive”. As for `Cc1cccc(NC(c2cccc(Cl)c2)c2ccc3cccnc3c2O)n1` (centres undefined), the entry is “inactive”; as for `Cc1cc(Cl)ccc1OCC(=O)N1CCC(c2nc3ccccc3s2)CC1`, “inactive”. Next, `COc1ccc(-n2c(-c3ccco3)nc3c(cnn3-c3ccc(Cl)cc3)c2=O)cc1`: “inactive”; `COc1cc(OC)cc(C(=O)Oc2c(Sc3ccccc3)c(C)nn2C(C)(C)C)c1`: “inactive”.

As to `O=C(CCNS(=O)(=O)c1ccc2c(c1)CCN2C(=O)C1CC1)N1CCN(c2ccc(F)cc2)CC1`, the Potency result was “inactive”. As for `CCc1cccc(NC(=O)CSc2nc3ccsc3c(=O)n2CC)c1`, the entry is “inactive”; as for `O=S(=O)(NCc1ccc(Cl)cc1)c1ccc(N2CCCCS2(=O)=O)cc1`, “inactive”; as for `CCOC(=O)C1CCN(S(=O)(=O)c2ccc(N3CCCCS3(=O)=O)cc2)CC1`, “inactive”. Turning to `Cc1cccc(CNC(=O)C2CCN(S(=O)(=O)c3ccc4c(c3)CCCN4C(=O)C3CCC3)CC2)c1`, the Potency entry was “inactive”. As for `C1=CCOCc2cc(ccc2OCCN2CCCC2)Nc2nccc(n2)-c2cccc(c2)OCC1`, the entry is “inactive”; as for `O=C(CSc1nc(-c2cccc(F)c2)[nH]c1-c1ccccc1)Nc1ccc2c(c1)OCCO2`, “inactive”; as for `CCNc1nc2c(c(=O)n(C)c(=O)n2C)n1Cc1ccc(F)cc1`, “inactive”.

As to `Cc1nc(Nc2n[nH]c3c2CN(C(=O)N[C@H](CN(C)C)c2ccccc2)C3(C)C)c2sccc2n1`, the Potency result is “inactive”. As for `CCOC(=O)c1cc(-c2ccccc2)n(CCCC(=O)Nc2ccc(CC)cc2)c1C`, the entry is “inactive”; as for `Cc1ccc(CN2CCC(CNC(=O)c3cnn(-c4ccccc4Cl)c3C3CCN(C(=O)OC(C)(C)C)CC3)CC2)cc1`, “inactive”; as for `COc1ccc(-c2cccc(NS(=O)(=O)c3cc(C)c(OC)c(C)c3C)c2)nn1`, “inactive”. Next, `CCN(CCCNC(=O)CSc1cc(=O)n(CC)c2ccccc12)c1cccc(C)c1`: “inactive”. Next, `O=C(NCCc1nc2ccccc2n1CCCOc1ccc(Cl)cc1)C1CCCCC1`: “inactive”. For the compound `Cc1ccc(-c2c(C)n3c4c(=O)n(C)c(=O)n(C)c4nc3n2CCO)cc1`, the Potency entry is “inactive”. As for `O=C(Cn1c(=O)oc2cc(S(=O)(=O)N3CCCCCC3)ccc21)Nc1cccc(C(F)(F)F)c1`, the entry is “inactive”; as for `CC(=O)c1ccc(NS(=O)(=O)c2ccc3[nH]c(=O)[nH]c3c2)cc1`, 7.57 µM (active). As for `CCc1ccc(NC(=O)c2ccc(F)c(S(=O)(=O)N(C)C3CCCCC3)c2)cc1`, the entry is “inactive”; as for `O=C1C2=C(Nc3ccccc3SC2c2ccc(C(F)(F)F)cc2)c2ccccc21` (centres undefined), “inactive”. Next, `CN[C@H]1[C@@H](O)[C@@H]2O[C@@H]3O[C@H](C)CC(=O)[C@]3(O)O[C@@H]2[C@@H](NC)[C@H]1O`: “inactive”; `Cc1ccccc1C(=O)NCc1ccc2c(c1)CCN2C(=O)c1ccccc1`: “inactive”; `COc1ccc(NC(=O)Cn2nc(-c3ccncc3)ccc2=O)cc1Cl`: “inactive”.

Take `Cc1ccc(Cl)cc1N1CCN(C(=O)Cn2cnc3nc4c(cc3c2=O)CCCC4)CC1`: the Potency result was “inactive”.
